The record followed here is PubChem BioAssay AID720541 (National Center for Advancing Translational Sciences (NCATS), 2013).

“And” between values parts separate entries of the source, which are not always exact repeats. Equal values may be shown once. In all, about 1,300 compounds went through this assay and about 420 (32%) were called active. Another 32% or so got no clear call; they are omitted. Calls follow the shape of the dose curve; as a rule, active = well fitted inhibition curve with a large enough effect; inconclusive = small, poorly fitted or top-dose-only effect; inactive = no such curve, though single readings can be large or run the other way. This is one part of the list. Some compounds were tested as several samples or in several runs, with calls that do not always agree.
Potency is read from the fitted curve at half-maximal effect.

In the assay the target is C-terminal-binding protein 1 (Homo sapiens) (UniProt Q13363). Briefly: qHTS for Inhibitors of the Phosphatase Activity of Eya2: Carboxyl-terminal binding protein (CtBP) Counterscreen for Cherry-picked Compounds. Also: nearly all actives have a fitted effect of over 65% in size. To be noted: purified protein-protein binding, AlphaScreen, 3 h; series mostly up to 46.1 µM. Summed up:
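Cherry-picked compounds (final 2.5 nM–46 uM) were incubated 2 h at RT with 25 nM CtBP-6xHIS and 25 nM GST-E1A. Alpha beads (20 ug/mL) were then added for 1 h, light-protected; DMSO and E1A peptide inhibitor wells set the normalization.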
In general terms: In qHTS, concentration-response curves come from the screen itself.
In the case of `S=C(NC1CC1)NC1CCCc2ccccc21` (stereo not given), the Potency result was “inactive”.

As to `CCOc1ccccc1C(=O)OCC(=O)Nc1nnc(-c2ccccc2)o1`, the Potency is 13.5 µM (active).

As to `CCOc1cc(C(=O)NC(C)CCc2ccccc2)cc(OCC)c1OCC` (stereo not given), the Potency entry is “inactive”.

As for `COc1ccc(S(=O)(=O)N2CCN(C(=O)c3cc4c(s3)CCC4)CC2)cc1`, the Potency result is “inactive”.

With `COC(=O)c1sc2cc(C(F)(F)F)cnc2c1-c1cccnc1`, the Potency entry is “inactive”.

Take `CCc1cnc2ccccc2c1/C=C/c1ccc(N(C)C)cc1`: the Potency was 10.7 µM (active).

Consider `CC(=O)N1CCN(/[N+]([O-])=N/Oc2ccc([N+](=O)[O-])cc2[N+](=O)[O-])CC1`, for which the Potency result is “inactive”.

On to `CCOC(=O)c1ncccc1NC(=O)CC(=O)Nc1cccnc1C(=O)OCC`, for which the Potency is 2.39 µM (active).

Regarding `C=C(CC[C@]12OC(C(=O)O)C(O)(C(=O)O)C(C(=O)O)(O1)C(OC(=O)/C=C/[C@@H](C)C[C@@H](C)CC)C2O)[C@@H](OC(C)=O)[C@H](C)Cc1ccccc1` (stereo not given in full), the Potency result is “inactive”.

For the compound `COc1ccc(C(=O)Nc2ccc3c(c2)CCCN3C(=O)c2cccs2)c(OC)c1`, the Potency was 7.57 µM (active).

For `Cc1ccc(S(=O)(=O)Nc2c(C)n(C)n(-c3ccccc3)c2=O)cc1C(=O)OC(C)C(=O)N(C)c1ccccc1` (stereo not given), the Potency result is “inactive”.

With `Cn1c(=O)c2c(ncn2CC(=O)Nc2cccc(S(=O)(=O)Nc3ccccc3F)c2)n(C)c1=O`, the Potency is 8.49 µM (active).

With `COc1ccc(-n2nc(C)cc2Nc2ccccc2C(=O)O)cc1`, the Potency is 7.57 µM (active).

With `COc1cc2c(cc1OC)-c1cc(Nc3ccc(C)cc3)nc(=O)n1CC2`, the Potency was 4.26 µM (active).

Take `CSCCC(=O)Nc1nc(-c2ccccn2)cs1`: the Potency was 12 µM (active).

For `Cc1cc(/C=C2\C=Cc3ccccc32)ccc1N(C)C`, the Potency was 8.49 µM (active).

For the compound `CN(Cc1ccccc1F)c1nc(-c2cccnc2)nc2ccccc12`, the Potency result was “inactive”.

As for `O=C(O)c1ccc(Nc2nc(-c3ccccc3)nc3ccccc23)cc1`, the Potency was 9.53 µM (active).

For the compound `CCCc1ccc(C#N)c(SC2CC(=O)N(c3ccc(OC)cc3)C2=O)n1` (stereo not given), the Potency result is “inactive”.

In the case of `O=C(O)CSc1ccc2nnc(-c3cccnc3)n2n1`, the Potency entry is “inactive and 13.5 µM (active)”.

Consider `O=C(NC1CCCCC1)N1CCN(C2CCCCC2)CC1`, for which the Potency entry was “inactive”.

With `Cc1ccc(C2CC(c3ccc(Br)cc3)=NN2C(=O)CSC2=NN3CCCC(=O)N=C3S2)cc1` (stereo not given), the Potency result is “inactive”.

Regarding `CCc1ccc(N=C2NC(=O)/C(=C/c3cc(OC)c(O)c(OC)c3)S2)cc1`, the Potency is 19 µM (active).

For `CC1CCC2C(=O)N(c3ccc(C(=O)Oc4cccc5cccnc45)cc3)C(=O)C2C1` (stereo not given), the Potency is 6.01 µM (active).

With `C[C@@]12CCC=C[C@H]1[C@H](c1ccc3ccccc3c1/C=C/c1ccccc1)N(Cc1ccccc1)C2=O`, the Potency entry was “inactive”.

For the compound `CCc1nnc2c(N(C)C)nc3ccccc3n12`, the Potency is 12 µM (active).

Turning to `COc1cc2c(cc1OC)-c1cc(Nc3ccc(F)cc3)nc(=O)n1CC2`, the Potency was 2.39 µM (active).

Take `CC1CCCN(c2ccc3nc4ccccc4c(=O)n3n2)C1` (stereo not given): the Potency is 7.57 µM (active).

For `O=C(CSc1nnc2c(Cl)cc(Cl)cn12)NC1CCS(=O)(=O)C1` (stereo not given), the Potency result is “inactive”.

`O=C(O)c1ccc2c(c1)C(=O)N(c1cccc(-c3nc4ccccc4s3)c1)C2=O`: the Potency entry was “inactive”.

Take `Cn1c(=O)n(Cc2ccccc2)c(=O)c2c1nc(NCC1CCCO1)n2Cc1ccccc1` (stereo not given): the Potency entry was “inactive”.

As to `CCCC(=O)NC(=S)Nc1sc2c(c1C(N)=O)CCC2`, the Potency entry is “inactive”.

On to `CCCOc1ccc(C2C3=C(Nc4nc(N)[nH]c(=O)c42)c2ccccc2C3=O)cc1` (stereo not given), for which the Potency is 3.79 µM (active).

For the compound `CCCCC1=CC2=C(c3ccco3)C(=O)C(C)(OC(=O)c3ccc(OC)cc3)C(=O)C2=CN1CCc1ccccn1` (stereo not given), the Potency result was “inactive”.

For `COC(=O)c1ccc(CSc2ccc3nnc(-c4ccccn4)n3n2)o1`, the Potency was 7.57 µM (active).

Regarding `Cc1nnc2sc(SCC(=O)Nc3ccc(Br)cc3)nn2c1=O`, the Potency is 2.13 µM (active).

Take `COc1cccc(NC(=O)c2ccc3c(c2)CCN3S(C)(=O)=O)c1`: the Potency entry was “inactive”.

Turning to `COc1ccccc1NC(=O)c1ccc(NC(=O)Cc2n[nH]c(=O)c3ccccc23)cc1`, the Potency result was “inactive”.

On to `Cc1ccc(NC(=O)COc2ccc(S(=O)(=O)N3CCOCC3)cc2)cc1`, for which the Potency result is “inactive”.

Consider `Cc1cc(Nc2ccc([N+](=O)[O-])cc2)c2ccccc2n1`, for which the Potency result was “inactive”.

As for `Cc1cc(C)cc(C(=O)NC(=S)Nc2ccc3c(c2)OCCO3)c1`, the Potency result is “inactive”.

`COc1ccc(CNC(=O)C2CCN(S(=O)(=O)c3ccc4nc5c(c(C(=O)O)c4c3)CCCC5)CC2)cc1`: the Potency is 12 µM (active).

With `O=C(Nc1nc(-c2ccccn2)cs1)C1CC(=O)N(c2ccc3c(c2)OCCO3)C1` (stereo not given), the Potency is 6.01 µM (active).

Regarding `CCN(CC)c1ccc(/C=C2\CCC(/C=C(\C#N)C(=O)Nc3ccccc3F)=C2N2CCOCC2)cc1`, the Potency is 23.9 µM (active).

Turning to `CCOC(=O)C1=C(COC(=O)CCOc2ccccc2)NC(=O)NC1C` (stereo not given), the Potency result was “inactive”.

For the compound `CN(C)C(C)(C)C#CC(O)(c1ccccc1)c1ccccc1`, the Potency entry was “inactive”.

For the compound `COc1ccccc1OCc1ccc(C(=O)Nc2cc(OC)c(OC)c(OC)c2)o1`, the Potency result is “inactive”.

For the compound `O=C(Oc1ccc2ccc(=O)oc2c1)c1cccs1`, the Potency result was “inactive”.

`CCN1C(=O)/C(=C2/C=Cc3ccccc3N2CC)SC1=S`: the Potency is 4.26 µM (active).

In the case of `CC(C)Nc1nnc(SCC(=O)Nc2ccc3c(c2)C(=O)c2ccccc2C3=O)s1`, the Potency was 5.36 µM (active).

For the compound `CN(C)c1ccc(N=Nc2ccnc3ccccc23)cc1`, the Potency is 2.13 µM (active).

Consider `CCNc1ccc2noc3c2c1C(=O)c1ccccc1-3`, for which the Potency was 7.57 µM (active).

As for `Cc1ccccc1OCCn1cc(C(=S)N2CCN(C)CC2)c2ccccc21`, the Potency is 15.1 µM (active).

Regarding `O=C(O)c1cccc(N2C(=O)c3cccc(Oc4ccc(Cl)cc4)c3C2=O)c1`, the Potency result is “inactive”.

On to `Cc1nc(COC(=O)c2c(C)nn(-c3ccccc3)c2C)cs1`, for which the Potency result is “inactive”.

For the compound `Cc1ccc(NC(=O)c2[nH]cnc2C(=O)NN)cc1`, the Potency is 15.1 µM (active).

Turning to `O=S(=O)(Nc1nccs1)c1ccc(NCc2cc(Br)cc(Br)c2O)cc1`, the Potency was 1.9 µM (active).

For the compound `CN(C)c1ccc(/C=C2\C=Cc3ccccc32)cc1N`, the Potency was 13.5 µM (active).

Regarding `CCN(CC)c1ccc(/C=N/N2CCN(Cc3ccccc3Cl)CC2)cc1`, the Potency is 8.49 µM (active).

In the case of `COc1ccc(/C=C/C(=O)Nc2ccc3nc4n(c(=O)c3c2)CCCC4)cc1`, the Potency entry is “inactive”.

For the compound `COc1ccc(CNC(=O)c2sc(=O)n(Cc3cc(Cl)ccc3OC)c2C)cc1`, the Potency entry is “inactive”.

`O=C(Nc1cccc(O)c1)c1cccc(C(=O)Nc2cccc(O)c2)c1`: the Potency was 8.49 µM (active).

As to `O=C(CCCl)Nc1cccc2cccnc12`, the Potency was 8.49 µM (active).

Turning to `COc1ccc2cc(C(=O)N3CCN(c4ccc(F)cc4)CC3)[nH]c2c1`, the Potency entry is “inactive”.

For the compound `O=c1cc2ncc(-n3cc([N+](=O)[O-])cn3)cn2[nH]1`, the Potency result was “inactive”.

For the compound `Cc1nc(NC(=O)c2ccccc2)sc1-c1cc(C(=O)O)nn1Cc1ccccc1`, the Potency result was “inactive”.

With `Cc1nc2ncccn2c1-c1csc(Nc2ccccc2)n1`, the Potency was 2.39 µM (active).

Take `Cc1cccc(N2CCN(C(=O)C3COc4ccccc4O3)CC2)c1C` (stereo not given): the Potency entry was “inactive”.

As for `O=C(Nc1nncs1)c1cc(-c2ccco2)nc2ccccc12`, the Potency was 13.5 µM (active).

Turning to `COc1cccc(C=NCC(C)N=Cc2cccc(OC)c2O)c1O` (stereo not given), the Potency was 16.9 µM (active).

For `COc1cc(OC)c(NC(=O)CN(C)S(=O)(=O)c2ccc(-c3ccc(=O)[nH]n3)s2)cc1Cl`, the Potency was 6.01 µM (active).

Turning to `O=C(COC(=O)c1cc(S(=O)(=O)N2CCOCC2)ccc1O)Nc1ccc2c(c1)OCO2`, the Potency entry is “inactive”.

Turning to `O=C(CSc1ncn[nH]1)N1N=C(c2ccc(Cl)cc2)CC1c1ccco1` (stereo not given), the Potency entry was “inactive”.

As to `O=S(=O)(Nc1cccc2cccnc12)c1ccccc1Br`, the Potency is 9.53 µM (active).

On to `FC(F)(F)c1ccc(CN2C[C@@H]3C(c4ccc(Cl)nc4)C4(c5cccnc5)CC3(C4)[C@H]2c2ccccc2)cc1` (stereo not given in full), for which the Potency entry is “inactive”.

As for `NC(=O)c1ccc(NC(=O)COC(=O)/C=C/c2ccc(Br)o2)cc1`, the Potency result was “inactive”.

For the compound `COc1ccc(NC(=O)COc2cccc3c2CCN(C)C3=O)c(OC)c1`, the Potency was 8.49 µM (active).

As for `CN(C)c1ccc(C=C2c3ccccc3-c3ccccc32)cc1`, the Potency is 8.49 µM (active).

Turning to `C/C(N)=C(/C#N)C(=O)CSc1nnc(Nc2cccc(C)c2)s1`, the Potency result is “inactive”.

`Cc1ccc(NC(=O)c2ccc3c(c2)OCO3)cc1S(=O)(=O)N1CCOCC1`: the Potency is 8.49 µM (active).

In the case of `CCc1c(C)nc(Nc2nc(C)c3ccc(OC)cc3n2)[nH]c1=O`, the Potency is 3.38 µM (active).

As for `O=C(Oc1ccc(C(=S)N2CCOCC2)cc1)c1ccccc1`, the Potency entry is “inactive”.

In the case of `O=c1oc(-c2ccco2)nc2ccccc12`, the Potency was 13.5 µM (active).

For the compound `COc1ccc(OC)c(/C=C2\SC(=S)N(NS(=O)(=O)c3ccccc3)C2=O)c1`, the Potency entry is “inactive”.

For `S=C(NCCCc1cnc[nH]1)NCCCN(Cc1ccc(Cl)cc1)c1ccc(-c2ccccc2)cn1`, the Potency is 15.1 µM (active).

On to `CCOCCCNC(=O)c1cc2sc(Cl)cc2n1CC`, for which the Potency result is “inactive”.

`CCN(CC)c1ccc(/C=C2\C=Cc3ccccc32)cc1`: the Potency is 7.57 µM (active).

On to `N#C/C(=C\c1ccc(OC(=O)c2ccc(Br)s2)cc1)c1nc2ccccc2[nH]1`, for which the Potency entry is “inactive”.

Take `CNc1cccc2c1C(=O)c1ccccc1C2=O`: the Potency was 2.39 µM (active).

Turning to `CN(C)c1ccc(/C=C2\C(=O)/C(=C/c3ccc(N(C)C)cc3)c3ccccc32)cc1`, the Potency was 5.36 µM (active).

`COc1cc(/C=C2/C=Cc3ccccc32)ccc1N(C)C`: the Potency is 8.49 µM (active).

On to `O=C(C[n+]1ccccc1)c1ccc(O)c(O)c1`, for which the Potency entry was “inactive”.

With `CCN(Cc1cccc(S(=O)(=O)O)c1)c1ccc(C(=C2C=CC(=[N+](CC)Cc3cccc(S(=O)(=O)O)c3)C=C2)c2ccccc2S(=O)(=O)[O-])cc1`, the Potency was 12 µM (active).

`CN(C1=C(N2CCCCC2)C(=O)c2ccccc2C1=O)c1ccccc1`: the Potency is 1.9 µM (active).

Take `O=[N+]([O-])c1ccc(/C=C2\C=Cc3ccccc32)cc1`: the Potency is 7.57 µM (active).
